Several values for one entry are separate records, joined by “and”; a condition that tells them apart may be missing. Equal entries are not always repeated. Activity calls are given as the source filed them.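 Rule for the calls, unless noted: active = normalized viability below 100% at a tested concentration; inactive = the rest.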
Tests used:
[1] = Wnt pathway potentiators raising nuclear beta-catenin – imaging, WNT3A-conditioned medium, mouse C2C12, NPC library, primary screen (AID 1117326; in the data active = nuclear beta-catenin stimulation mostly above about 4.2%, no sharp cut-off; inactive = mostly below about 10%); settings: stronger effect = higher value
[2] = stimulators of insulin release from INS-1E, primary screen, cell-based, 5 mM glucose, NPC library (AID 1117329;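 active = compound raises insulin release from rat beta cells at 5 mM glucose, no numeric limit stated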); settings: rat INS-1E insulin secretion, at 10 µM, stronger effect = higher value
[3] = growth inhibition of GSK3B-pretreated HCT116 cells – cell-based, CellTiter-Glo, 0.2 to 20 µM (AID 1117336;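 active = compounds lowering colon cancer cell viability after pretreatment blocking the GSK3B kinase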); settings: HCT116 viability after GSK3B inhibitor, at 20 µM, stronger effect = higher value
[4] = inhibition of endothelial tube formation, primary screen, imaging, VEGF stimulated, CD31 staining, tube area, NPC library (AID 1117340;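 active = compound that reduces growth-factor-driven endothelial tube area in a mixed cell culture, no cutoff stated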); settings: VEGF-stimulated ADSC/ECFC co-culture, at 10 µM, stronger effect = higher value
[5] = GLP1 release stimulators, primary, NCI-H716, NPC library (AID 1117341;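 active = compound raises GLP1 secretion from the human gut endocrine cells, with no numeric limit stated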); settings: NCI-H716 cells, at 10 µM, stronger effect = higher value
[6] = HCT116 colon cancer cell growth inhibition, primary screen, CellTiter-Glo luminescence, NPC library (AID 1117342;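 active = compounds that lower survival of HCT116 colon cancer cells in the luminescence readout, no numeric limit stated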); settings: at 20 µM (top of the series)
[7] = reduced SW480 viability measured with CellTiter-Glo, NPC library, primary (AID 1117343;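 active = compounds that lower viability of the colon cancer cells in the luminescence readout, with no numeric limit stated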); settings: CellTiter-Glo luminescence; at 20 µM (top of the series)
[8] = NPC library primary testing for decreased DLD-1 cell viability via CellTiter-Glo (AID 1117346;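 active = compounds that lower survival of DLD-1 colon cancer cells in the luminescence readout, no cutoff given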); settings: DLD-1 viability, CellTiter-Glo luminescence; at 20 µM (top of the series)
[9] = target: 6-phosphogluconate dehydrogenase, decarboxylating (Homo sapiens) (UniProt P52209); assay: inhibition of human phosphogluconate dehydrogenase – biochemical, recombinant enzyme, NADPH absorbance, primary screen (AID 1159550;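 active = at least 20% inhibition of 6-phosphogluconate dehydrogenase activity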); settings: recombinant 6PGD, NADPH absorbance 341 nm; at 10 µM; stronger effect = higher value
[10] = modulation of C. elegans fzo-1 (AID 1259413; call rule not given here;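 note: fzo-1 mutant C. elegans worms in liquid wells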); settings: C. elegans fzo-1 modulator screen, mean read-out; stronger effect = higher value
[11] = EMT-state selective cytotoxicity in co-culture – imaging, PC-3E GFP, TEM4-18 mCherry, primary screen (AID 1345086;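 active = compounds killing one labelled cell type while sparing the other, by normalised counts and ratio limits, not self-fluorescent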;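 for all read-outs here: cells exposed to compound for 72 h before imaging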;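 for red/green cell ratio (normalised): normalised mesenchymal count divided by normalised epithelial count so high means epithelial killing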); settings: PC-3E GFP / TEM4-18 mCherry co-culture, imaging cell counts, at 1 µM; for red/green cell ratio (normalised): actives lie on both sides, counts scaled to control wells, 1 = unselective
[12] = MELAS cybrid and Rieske KO viability enhancers – cell-based, MELAS cybrids, Rieske KO mouse fibroblasts, CellTiter-Glo, primary screen (AID 1508586;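 active = mean z-score across replicates of 1.96 or higher in either the MELAS or the Rieske mutant cell line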;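 note: z relative to plate mean and SD of compound and empty wells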); settings: low glucose
[13] = target: NAD(+) hydrolase SARM1 (Homo sapiens) (UniProt Q6SZW1); assay: blocking NAD cleavage by SARM1 SAM-TIR – cell lysate, NAD-Glo luminescence (AID 1508614;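 active = compound whose remaining NAD level is above about 45 nM, limit read from the data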;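 note: higher remaining NAD means stronger inhibition of SARM1 NADase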); settings: SAM-TIR HEK293T lysate NADase, at 1 µM, stronger effect = higher value
[14] = target: Mitogen-activated protein kinase 7 (Homo sapiens) (UniProt Q13164); assay: Gal4-ERK5 driven luciferase induction – cell-based, HTS, primary screen (AID 1508626;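 active = luciferase signal above three times the same-plate solvent-only control wells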;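 note: luciferase driven by Gal4-ERK5 fusion binding five Gal4 sites before minimal TATA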); settings: HeLa Gal4-ERK5 transactivation, 18 h, at 5 µM, stronger effect = higher value
F380Y = assay: BK channel mutant inhibitors and activators – cell-based, U2OS BacMam, thallium flux, beta subunits, selectivity assay, profiling panel (AID 1259406;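 active = thallium flux through the channel raised or lowered by more than 3 SD from vehicle-only wells, actives on both sides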;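 note: initial slope of Thallos dye fluorescence rise after thallium is added; log ratio against the mean of 0.3% DMSO vehicle wells on the same plate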); settings: U2OS BacMam BK variants, at 30 µM
F380Y/beta1 = assay: as above; settings: U2OS BacMam BK variants, at 30 µM
F380Y/beta2Delta = assay: as above; settings: U2OS BacMam BK variants, at 30 µM
[15] = viability loss with induced miR-34 in A549 – imaging, A549 dox-inducible miR-34, nuclei and caspase counts, primary screen (AID 1347080;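 active = compounds whose cell count with miR-34 switched on is under 0.7 times the count with it off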); settings: A549 miR-34 inducible, Hoechst nuclei count, 48 h
[16] = drug combination growth inhibition, ovarian cancer – cell-based, oncology-focused library, rucaparib conditional, profiling panel (AID 1508598); settings: patient-derived ovarian cancer cells, CellTiter-Glo viability, 144 h, stronger effect = lower value
[17] = measured here: epithelial PC-3E GFP cell survival
[18] = measured here: mesenchymal TEM4-18 mCherry cell survival
[19] = MELAS cybrid survival, CellTiter-Glo 48 h, stronger effect = higher value
[20] = Rieske KO mouse fibroblast survival, CellTiter-Glo 72 h

6-phosphogluconate dehydrogenase, decarboxylating (Homo sapiens), sequence (P52209 whole entry, looked up): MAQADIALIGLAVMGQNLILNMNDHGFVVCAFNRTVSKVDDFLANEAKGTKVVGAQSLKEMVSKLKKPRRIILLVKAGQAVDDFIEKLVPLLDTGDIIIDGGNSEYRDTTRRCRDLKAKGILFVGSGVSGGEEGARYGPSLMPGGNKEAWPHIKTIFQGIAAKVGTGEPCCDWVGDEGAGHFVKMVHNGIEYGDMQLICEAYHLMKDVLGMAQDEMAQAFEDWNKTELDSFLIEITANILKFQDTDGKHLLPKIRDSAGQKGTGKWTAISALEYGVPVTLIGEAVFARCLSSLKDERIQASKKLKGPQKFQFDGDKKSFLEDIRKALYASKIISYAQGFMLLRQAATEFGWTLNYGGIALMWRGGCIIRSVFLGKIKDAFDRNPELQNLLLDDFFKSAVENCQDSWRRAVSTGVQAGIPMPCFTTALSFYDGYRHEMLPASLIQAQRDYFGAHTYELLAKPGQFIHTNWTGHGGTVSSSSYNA
Mitogen-activated protein kinase 7 (Homo sapiens), sequence (Q13164 whole entry, looked up, the tested form may be a part): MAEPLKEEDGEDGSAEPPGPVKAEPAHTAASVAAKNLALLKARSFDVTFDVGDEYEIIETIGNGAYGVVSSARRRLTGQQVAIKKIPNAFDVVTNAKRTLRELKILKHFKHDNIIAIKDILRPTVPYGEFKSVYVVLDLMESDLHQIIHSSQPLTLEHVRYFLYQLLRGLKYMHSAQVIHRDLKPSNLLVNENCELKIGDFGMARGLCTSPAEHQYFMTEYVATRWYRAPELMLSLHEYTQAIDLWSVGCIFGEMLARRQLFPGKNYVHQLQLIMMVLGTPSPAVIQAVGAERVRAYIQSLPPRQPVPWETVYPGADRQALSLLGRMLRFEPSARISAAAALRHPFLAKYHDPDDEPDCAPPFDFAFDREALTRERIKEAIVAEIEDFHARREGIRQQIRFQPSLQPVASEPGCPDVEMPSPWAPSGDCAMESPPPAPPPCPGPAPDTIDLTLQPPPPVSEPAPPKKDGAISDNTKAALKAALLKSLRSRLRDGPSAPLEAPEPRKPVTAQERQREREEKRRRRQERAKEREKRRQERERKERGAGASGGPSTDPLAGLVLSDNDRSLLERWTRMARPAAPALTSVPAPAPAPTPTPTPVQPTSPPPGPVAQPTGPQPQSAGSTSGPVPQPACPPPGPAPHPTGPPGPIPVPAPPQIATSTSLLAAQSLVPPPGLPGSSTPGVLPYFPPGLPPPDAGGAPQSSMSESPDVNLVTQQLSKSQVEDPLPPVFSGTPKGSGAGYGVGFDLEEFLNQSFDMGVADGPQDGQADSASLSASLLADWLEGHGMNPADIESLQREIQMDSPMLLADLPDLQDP
NAD(+) hydrolase SARM1 (Homo sapiens), sequence (Q6SZW1 whole entry, looked up, the tested form may be a part): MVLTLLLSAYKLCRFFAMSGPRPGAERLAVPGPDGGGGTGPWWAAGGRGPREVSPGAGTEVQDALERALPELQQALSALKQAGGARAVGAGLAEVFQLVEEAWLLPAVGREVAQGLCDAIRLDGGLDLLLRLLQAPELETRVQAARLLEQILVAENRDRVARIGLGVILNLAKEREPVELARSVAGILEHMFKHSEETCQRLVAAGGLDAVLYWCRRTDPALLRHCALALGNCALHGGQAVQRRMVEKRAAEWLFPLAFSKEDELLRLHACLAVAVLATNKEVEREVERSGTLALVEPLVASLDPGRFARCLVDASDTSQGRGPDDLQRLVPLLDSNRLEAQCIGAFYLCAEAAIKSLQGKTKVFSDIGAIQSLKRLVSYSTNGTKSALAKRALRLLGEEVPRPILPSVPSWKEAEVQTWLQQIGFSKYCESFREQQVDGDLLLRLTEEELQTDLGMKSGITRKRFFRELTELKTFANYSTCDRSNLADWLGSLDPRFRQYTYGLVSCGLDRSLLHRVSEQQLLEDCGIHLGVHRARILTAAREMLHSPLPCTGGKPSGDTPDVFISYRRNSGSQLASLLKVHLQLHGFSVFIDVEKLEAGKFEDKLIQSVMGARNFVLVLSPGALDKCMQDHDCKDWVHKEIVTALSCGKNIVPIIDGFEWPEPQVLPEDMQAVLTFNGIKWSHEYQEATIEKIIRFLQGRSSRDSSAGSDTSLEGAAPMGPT

Cc1noc(NS(=O)(=O)c2ccc(N)cc2)c1C
0.73: normalised cell number [11, 17]
-0.11 and -0.107: z-score [12, 20]
inactive: nuclear beta-catenin stimulation ([1]; at 10 µM) 0.8% | insulin secretion stimulation [2] -1.5% | viability decrease [3] -14.5% | tube area decrease [4] 8.7% | GLP1 secretion stimulation [5] 0.1% | inhibition of viability [6] 0.13% | viability decrease (inhibition) [7] -27% | viability decrease (inhibition) [8] -5.7% | inhibition [9] -15.2% | mean signal [10] 256 | red/green cell ratio (normalised) [11] 1.68 | z-score [12, 19] -0.0643 and 0.19 | remaining NAD [13] 10 nM | luciferase signal [14] 100 AU | log fold change Tl+ flux (F380Y) 0.00425 | log fold change Tl+ flux (F380Y/beta1) -0.0556 | log fold change Tl+ flux (F380Y/beta2Delta) 0.028
1.22: normalised cell number [11, 18]
0.7%: nuclear beta-catenin stimulation ([1]; stimulation, at 2 µM)

CCOC(=O)[C@H](CCc1ccccc1)N[C@H]1CCc2ccccc2N(CC(=O)O)C1=O
2.2%: nuclear beta-catenin stimulation ([1]; stimulation, at 2 µM)
inactive: nuclear beta-catenin stimulation ([1]; at 10 µM) 27.7% | insulin secretion stimulation [2] 1.1% | viability decrease [3] -40.3% | tube area decrease [4] 33.7% | GLP1 secretion stimulation [5] 16.1% | viability decrease (inhibition) [8] 44.2% | inhibition [9] -6.81% | mean signal [10] 261 | red/green cell ratio (normalised) [11] 0.73 | fold change ([15]; stronger effect = lower value, cell number ratio, induced over uninduced) 0.89 and 0.936 | z-score [12, 19] 0.369 | remaining NAD [13] 10 nM | luciferase signal [14] 92 AU | log fold change Tl+ flux (F380Y) -0.0356 | log fold change Tl+ flux (F380Y/beta1) 0.0148 | log fold change Tl+ flux (F380Y/beta2Delta) -0.052
9000 and 10300: cell count ([15]; measured here: total cells with miR-34 induction, stronger effect = lower value)
10100 and 11000: cell count ([15]; measured here: total cells without miR-34 induction)
1.36: normalised cell number [11, 17]
2.29 and 1.38: fold change ([15]; measured here: relative caspase fold change +Dox/-Dox)
active: inhibition of viability [6] 51.1% | viability decrease (inhibition) [7] 102%
0.98: normalised cell number [11, 18]
0.328: z-score [12, 20]

COc1ccc([C@@H]2Sc3ccccc3NC(=O)[C@@H]2O)cc1
0.6%: nuclear beta-catenin stimulation ([1]; stimulation, at 2 µM)
inactive: nuclear beta-catenin stimulation ([1]; at 10 µM) 7.8% | insulin secretion stimulation [2] 2.8% | GLP1 secretion stimulation [5] 2.6%
active: viability decrease [3] 77.6% | tube area decrease [4] 57.7% | inhibition of viability [6] 96.6% | viability decrease (inhibition) [7] 87.2% | viability decrease (inhibition) [8] 67.4%

CC(C)C(=O)Nc1ccc([N+](=O)[O-])c(C(F)(F)F)c1
-0.2%: nuclear beta-catenin stimulation ([1]; stimulation, at 2 µM)
0.471 and 0.28 and 0.177: z-score [12, 20]
inactive: nuclear beta-catenin stimulation ([1]; at 10 µM) 0.6% | insulin secretion stimulation [2] 3.4% | viability decrease [3] 13.4% | tube area decrease [4] -12.8% | GLP1 secretion stimulation [5] -0.5% | inhibition of viability [6] 25.5% | viability decrease (inhibition) [7] 40.5% | viability decrease (inhibition) [8] -3.7% | inhibition [9] -5.89% | mean signal [10] 187 | red/green cell ratio (normalised) [11] 1.03 | z-score [12, 19] -0.353 and 0.314 and 0.345 | viability ([16]; at 0.000305 µM, OCI-C5x cells, with rucaparib 10 µM, 100% = cells with rucaparib alone) 102% | viability ([16]; at 0.000305 µM, OCI-C5x cells, without rucaparib) 114% | viability ([16]; at 0.000305 µM, OCI-P5x cells, without rucaparib) 103% | viability ([16]; at 0.00122 µM, OCI-C5x cells, with rucaparib 10 µM, 100% = cells with rucaparib alone) 114% | viability ([16]; at 0.00122 µM, OCI-C5x cells, without rucaparib) 115% | viability ([16]; at 0.00122 µM, OCI-P5x cells, without rucaparib) 104% | viability ([16]; at 0.00488 µM, OCI-C5x cells, with rucaparib 10 µM, 100% = cells with rucaparib alone) 111% | viability ([16]; at 0.00488 µM, OCI-C5x cells, without rucaparib) 113% | viability ([16]; at 0.00488 µM, OCI-P5x cells, with rucaparib 20 µM, 100% = cells with rucaparib alone) 107% | viability ([16]; at 0.00488 µM, OCI-P5x cells, without rucaparib) 106% | viability ([16]; at 0.0195 µM, OCI-C5x cells, with rucaparib 10 µM, 100% = cells with rucaparib alone) 114% | viability ([16]; at 0.0195 µM, OCI-C5x cells, without rucaparib) 118% | viability ([16]; at 0.0195 µM, OCI-P5x cells, with rucaparib 20 µM, 100% = cells with rucaparib alone) 104% | viability ([16]; at 0.0195 µM, OCI-P5x cells, without rucaparib) 105% | viability ([16]; at 0.0781 µM, OCI-C5x cells, with rucaparib 10 µM, 100% = cells with rucaparib alone) 112% | viability ([16]; at 0.0781 µM, OCI-C5x cells, without rucaparib) 116% | viability ([16]; at 0.0781 µM, OCI-P5x cells, with rucaparib 20 µM, 100% = cells with rucaparib alone) 103% | viability ([16]; at 0.0781 µM, OCI-P5x cells, without rucaparib) 112% | viability ([16]; at 0.313 µM, OCI-C5x cells, with rucaparib 10 µM, 100% = cells with rucaparib alone) 109% | viability ([16]; at 0.313 µM, OCI-C5x cells, without rucaparib) 109% | viability ([16]; at 0.313 µM, OCI-P5x cells, with rucaparib 20 µM, 100% = cells with rucaparib alone) 109% | viability ([16]; at 0.313 µM, OCI-P5x cells, without rucaparib) 115% | viability ([16]; at 1.25 µM, OCI-C5x cells, with rucaparib 10 µM, 100% = cells with rucaparib alone) 107% | viability ([16]; at 1.25 µM, OCI-C5x cells, without rucaparib) 118% | viability ([16]; at 1.25 µM, OCI-P5x cells, with rucaparib 20 µM, 100% = cells with rucaparib alone) 101% | viability ([16]; at 1.25 µM, OCI-P5x cells, without rucaparib) 113% | viability ([16]; at 5 µM, OCI-C5x cells, with rucaparib 10 µM, 100% = cells with rucaparib alone) 112% | viability ([16]; at 5 µM, OCI-C5x cells, without rucaparib) 133% | viability ([16]; at 5 µM, OCI-P5x cells, with rucaparib 20 µM, 100% = cells with rucaparib alone) 104% | viability ([16]; at 5 µM, OCI-P5x cells, without rucaparib) 112% | remaining NAD [13] 10 nM | luciferase signal [14] 76 AU | log fold change Tl+ flux (F380Y) 0.0165 | log fold change Tl+ flux (F380Y/beta1) 0.104 | log fold change Tl+ flux (F380Y/beta2Delta) -0.0159
0.92: normalised cell number [11, 17]
active: viability ([16]; at 0.000305 µM, OCI-P5x cells, with rucaparib 20 µM, 100% = cells with rucaparib alone) 93.2% | viability ([16]; at 0.00122 µM, OCI-P5x cells, with rucaparib 20 µM, 100% = cells with rucaparib alone) 98.6%
0.95: normalised cell number [11, 18]

Source: PubChem BioAssay
